Article PMC5700166

Each sequence was assayed against T1, GST-Dm-Relish (Drosophila melanogaster, UniProt Q94527 99-473) (assay: protein-binding microarray (PBM); PBM: ~300 nM protein, 6 mM HEPES pH 7.8, 80 mM KCl, 0.5 mM EDTA, 0.5 mM EGTA, 6% glycerol, 35 ng/ul poly-dIdC, 1% milk, 1 h, room temperature; Ap Aiptasia and Nv Nematostella (sea anemones) / Co Capsaspora / Aq Amphimedon (sponge) / Dm Drosophila / Hu human; RHD is the Rel homology domain; high values mean tight binding). Conditions: dsDNA, one strand shown.
T1 sequence: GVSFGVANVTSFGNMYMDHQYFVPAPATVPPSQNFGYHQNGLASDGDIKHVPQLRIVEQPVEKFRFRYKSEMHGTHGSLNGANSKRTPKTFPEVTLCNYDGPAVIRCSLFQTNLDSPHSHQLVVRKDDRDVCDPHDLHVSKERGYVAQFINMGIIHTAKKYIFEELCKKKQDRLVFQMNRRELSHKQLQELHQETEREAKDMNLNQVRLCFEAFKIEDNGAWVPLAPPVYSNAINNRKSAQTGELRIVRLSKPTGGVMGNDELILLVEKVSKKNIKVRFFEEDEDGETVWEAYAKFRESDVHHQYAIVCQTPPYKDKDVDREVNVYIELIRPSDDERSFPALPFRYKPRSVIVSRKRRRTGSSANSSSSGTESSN

Sequence | binding signal [z-score]
CCGATTAACATCAGGAATATACATGATGTTAATCGGGTCTTGATTCGCTTGACGCTGCTG | 2.59
CCGATTAACATCAAATAATTTCCTGATGTTAATCGGGTCTTGATTCGCTTGACGCTGCTG | 1.21
CCGATTAACATCAGCGTGACTTTTGATGTTAATCGGGTCTTGATTCGCTTGACGCTGCTG | 1.47
CCGATTAACATCACAGAAAATCCTGATGTTAATCGGGTCTTGATTCGCTTGACGCTGCTG | 1.19
CCGATTAACATCAGGAATGTACATGATGTTAATCGGGTCTTGATTCGCTTGACGCTGCTG | 4.12
CCGATTAACATCAAAAAAATTACTGATGTTAATCGGGTCTTGATTCGCTTGACGCTGCTG | 3.61
CCGATTAACATCAAGTAATTTTCTGATGTTAATCGGGTCTTGATTCGCTTGACGCTGCTG | 1.86
CCGATTAACATCAGTACATTCCATGATGTTAATCGGGTCTTGATTCGCTTGACGCTGCTG | 2.01
CCGATTAACATCATTTACATTCGTGATGTTAATCGGGTCTTGATTCGCTTGACGCTGCTG | 1.06
CCGATTAACATCAAATATTTTCCTGATGTTAATCGGGTCTTGATTCGCTTGACGCTGCTG | 1.09
CCGATTAACATCAAGTTTTTTCCTGATGTTAATCGGGTCTTGATTCGCTTGACGCTGCTG | 1.98
CCGATTAACATCAAAAAACCGTTTGATGTTAATCGGGTCTTGATTCGCTTGACGCTGCTG | 1.2
CCGATTAACATCAGTGGTTACCATGATGTTAATCGGGTCTTGATTCGCTTGACGCTGCTG | 2.13
CCGATTAACATCAGGAAATTCACTGATGTTAATCGGGTCTTGATTCGCTTGACGCTGCTG | 1.48
CCGATTAACATCAGGATTTTACATGATGTTAATCGGGTCTTGATTCGCTTGACGCTGCTG | 3.35
CCGATTAACATCACCATTATAGGTGATGTTAATCGGGTCTTGATTCGCTTGACGCTGCTG | 1.48
CCGATTAACATCAGAAAATTACATGATGTTAATCGGGTCTTGATTCGCTTGACGCTGCTG | 3.43
CCGATTAACATCACGGAATTCACTGATGTTAATCGGGTCTTGATTCGCTTGACGCTGCTG | 2.4
CCGATTAACATCATGGTACTTGTTGATGTTAATCGGGTCTTGATTCGCTTGACGCTGCTG | 1.26
CCGATTAACATCAGGAAAACACATGATGTTAATCGGGTCTTGATTCGCTTGACGCTGCTG | 2.56
CCGATTAACATCAGTGTGCTTCTTGATGTTAATCGGGTCTTGATTCGCTTGACGCTGCTG | 1.67
CCGATTAACATCACGTAGTTTCCTGATGTTAATCGGGTCTTGATTCGCTTGACGCTGCTG | 1.46
CCGATTAACATCAAGTAGTTTCCTGATGTTAATCGGGTCTTGATTCGCTTGACGCTGCTG | 2.37
CCGATTAACATCAGGAAAATTACTGATGTTAATCGGGTCTTGATTCGCTTGACGCTGCTG | 1.67
CCGATTAACATCACAATACACGCTGATGTTAATCGGGTCTTGATTCGCTTGACGCTGCTG | 1.05
